This is an account of results in PubChem BioAssay AID2685 (National Center for Advancing Translational Sciences (NCATS), 2010).

In all, about 320,000 compounds went through this assay and about 2,100 (0.66%) were called active. Another 53% or so got no clear call; they are omitted. Calls come from the whole dose curve; as a rule, active = well fitted inhibition curve with a large enough effect in the signal ratio, with a control signal flat (not every such curve was filed as active); inconclusive = small, poorly fitted or top-dose-only effect, or effect the other way, or a change in a side signal; inactive = flat fitted curve, though single readings scatter; the % refers to the signal ratio. The sample as a whole holds a higher share of actives than the screen did.
Potency is the fitted concentration of half-maximal effect.

This assay is described as follows: qHTS Assay for Lipid Storage Modulators in Drosophila S3 Cells.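 For cell number change: cells counted by Cell Tracker Red CMTPX staining in the red channel.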 For lipid storage change, negative = inhibition: % is set by controls: 0 for no effect and ±100 for the full control effect. The note with it: BODIPY lipid droplet fluorescence, 18-24 h, cells fed with added oleic acid; cell number change: measured here: cell count max response; series mostly up to 46.1 µM; lipid storage change, negative = inhibition: at the top concentration. The method in brief: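 Laser-scanning cytometry quantifies lipid droplet accumulation (500–530 nm total intensity; droplet/cell object ratio) in oleic acid-fed (400 uM added) Drosophila S3 cells treated with a concentration series. 20 uM Triacsin C defined 100% inhibition.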
A general note: Quantitative high-throughput screening tests each substance at several concentrations.
Turning to `O=C(Nc1ncccn1)c1cccc(F)c1`, the “lipid storage change, negative = inhibition” value was 20.9% (inactive) and the cell number change was -18.7%.

Take `CNc1snc(C)c1C(=O)OCC(=O)N(C)Cc1ccccc1`: the Potency was 14.6 µM (active) and the cell number change was -17.1%.

As to `O=C(Nc1ccccc1Cl)/C(Cl)=C(\Cl)S(=O)c1ccccc1` (stereo not drawn), the Potency is 4.61 µM (active).

Consider `CC1=CC(C)C2C(=O)N(c3ccccc3)NC(=O)C2C1` (stereo not drawn), for which the “lipid storage change, negative = inhibition” value is 8.05% (inactive) and the cell number change was 6.7%.

For `O=C(O)C1CCCCC1C(=O)NCCCc1ccccc1` (stereo not drawn), the “lipid storage change, negative = inhibition” value was -24.2% (inactive) and the cell number change was -1.96%.

As for `Cc1ccc(-n2c(C)cc(/C=N/NC(=O)c3ccncc3)c2C)cc1C`, the call was inactive.

Turning to `COc1ccc(CC(=O)Nc2cccc(S(=O)(=O)N3CCOCC3)c2)cc1OC`, the Potency is 23.1 µM (active) and the cell number change is -21.4%.

`CCC(C)NC(=O)C1c2ccccc2C(=O)N1Cc1cc(OC)ccc1OC` (stereo not drawn): the “lipid storage change, negative = inhibition” value was 6.59% (inactive) and the cell number change was 8.31%.

As to `O=C(CCN1C(=O)[C@@H]2Cc3ccccc3CN2C1=O)N[C@H](C(=O)O)c1ccccc1`, the compound was classed as inactive and the cell number change worked out at 8.94%.

On to `O=[N+]([O-])/C(=C\Nc1ccc(F)cc1F)S(=O)(=O)c1ccccc1`, for which the “lipid storage change, negative = inhibition” value was 9% (inactive).

`O=C(Nc1cccc2ccccc12)c1onc2c1CCCC2`: the compound was called inactive.

For the compound `CC/C(O)=C(/C#N)c1nnc2n1CCCCC2`, the “lipid storage change, negative = inhibition” value is 5.83% (inactive) and the cell number change is 8.5%.

Regarding `CCCCC(=O)Nc1ccc(NC(=O)c2cnccn2)cn1`, the “lipid storage change, negative = inhibition” value was -6.31% (inactive) and the cell number change was 3.06%.

`CCOC(=O)c1c(S(=O)(=O)NCC(=O)Nc2ccc(OC)cc2)c(C)n(C)c1C`: the “lipid storage change, negative = inhibition” value is 23.4% (inactive).

For the compound `CS(=O)(=O)N(CC(=O)NCC1CCCO1)c1cccc(Cl)c1` (stereo not drawn), the “lipid storage change, negative = inhibition” value was -1.35% (inactive).

As for `CN(C)CC(=O)Nc1ccc2cn[nH]c2c1`, the “lipid storage change, negative = inhibition” value is 0.452% (inactive) and the cell number change was found to be -1.8%.

As to `Cc1ccc2c(c1)COc1c3ccc(C(=O)N4CCCCC4)cc3nn1-2`, the “lipid storage change, negative = inhibition” value is -0.0831% (inactive) and the cell number change came to -6.37%.

With `COc1cc(NC2c3ccccc3C(=O)N2c2ccc(C)cn2)cc(OC)c1OC` (stereo not drawn), the “lipid storage change, negative = inhibition” value is 1.47% (inactive) and the cell number change was 9.33%.

`Cc1ccc(Nc2cnn(C34CC5CC(CC(CC(=O)O)(C5)C3)C4)c(=O)c2Cl)c(Cl)c1`: the “lipid storage change, negative = inhibition” value is 2.44% (inactive) and the cell number change is 5.36%.

As for `O=c1c([N+](=O)[O-])c(O)c2cccc3c2n1CCC3`, the outcome was inactive and the cell number change turned out to be -0.265%.

`COc1ccc2nc(NC(=S)NC(=O)c3ccco3)sc2c1`: the “lipid storage change, negative = inhibition” value was 0.215% (inactive) and the cell number change came out at 10%.

`Cc1ccc(C)n1NC(=O)c1cccc(Cl)c1`: the Potency is 20.6 µM (active).

On to `CCOC(=O)C1CCN(c2ccc([N+](=O)[O-])cc2)CC1`, for which the “lipid storage change, negative = inhibition” value is -22.6% (inactive) and the cell number change came out at -12%.

For the compound `O=C(Nc1cnccn1)Nc1cccc(Cl)c1Cl`, the “lipid storage change, negative = inhibition” value was -1.85% (inactive) and the cell number change came to -0.957%.

For `NC(=O)c1c(NC(=O)c2ccccc2F)sc2c1CCCC2`, the Potency was 1.64 µM (active) and the cell number change was -10.7%.

With `Cc1ccc(C(O)(C(=O)NNc2ccc3ccccc3n2)c2ccc(C)cc2)cc1`, the “lipid storage change, negative = inhibition” value is -4.95% (inactive) and the cell number change came out at -2.27%.

As for `Cc1ccc(CNC(=O)CCNS(=O)(=O)c2ccc(C)cc2)cc1`, the “lipid storage change, negative = inhibition” value was 0.234% (inactive) and the cell number change was -14.3%.

As to `OCc1nc2ccccc2n1CC(O)Cn1ccc2ccccc21` (stereo not drawn), the result was inactive.

As for `O=C(COc1cccc(C(F)(F)F)c1)Nc1cccnc1`, the outcome was inactive and the cell number change is 28.7%.

Regarding `Nc1c(C(=O)NCCc2ccccc2)nnn1Cc1ccc(Br)cc1F`, the “lipid storage change, negative = inhibition” value was 6.34% (inactive) and the cell number change is 2.88%.

For the compound `O=C(Nc1ccc2ccccc2c1)c1ccc(Cl)cc1`, the Potency was 1.3 µM (active) and the cell number change turned out to be -18.8%.

On to `COc1ccc(Br)cc1CN(C)C(=O)Cc1ccc(OC)c(S(=O)(=O)N2CCOCC2)c1`, for which the Potency was 10.3 µM (active) and the cell number change was found to be 30.1%.

For the compound `Cc1ccc(S(=O)(=O)CCC(=O)OCC(=O)N2CCc3ccccc32)cc1`, the “lipid storage change, negative = inhibition” value is -12.7% (inactive) and the cell number change was found to be -18.3%.

As to `COc1ccc(S(=O)(=O)N2CCN(C(=O)C3CC3)CC2)cc1`, the “lipid storage change, negative = inhibition” value was -28.4% (inactive) and the cell number change is 0.403%.

On to `S=C(Nc1ccc(Cl)cc1)NN1CCOCC1`, for which the “lipid storage change, negative = inhibition” value is -0.69% (inactive) and the cell number change worked out at -1.28%.

For `Cc1nc(CS(=O)c2ccc(Cl)cc2)cc(N2CCOCC2)n1` (stereo not drawn), the compound was classed as inactive and the cell number change is -22.4%.

Take `Cc1cccc(NC(=O)CCN2CCCCC2)c1`: the “lipid storage change, negative = inhibition” value is 10.7% (inactive) and the cell number change worked out at 8.73%.

With `O=C(Nc1ccc(Cl)cc1)C1CCCC1`, the “lipid storage change, negative = inhibition” value was -22.6% (inactive) and the cell number change is -15.4%.

As for `COc1ccc(NS(=O)(=O)c2ccc(C)c(C(=O)N3CC(C)OC(C)C3)c2)cc1` (stereo not drawn), the “lipid storage change, negative = inhibition” value is 12.4% (inactive) and the cell number change came to 23.9%.

For `COc1ccc(N2CCN(CC(O)COc3ccc4c(c3)CCC4)CC2)cc1` (stereo not drawn), the compound was classed as inactive and the cell number change was 10.4%.

Take `CCOC(=O)C1CCN(C(=O)Cn2cc(C(=O)C3CC3)c3ccccc32)CC1`: the “lipid storage change, negative = inhibition” value is 10.5% (inactive) and the cell number change stood at 3.64%.

As to `N#Cc1ccc(-c2ccc(OCC(=O)Nc3cccnc3)cc2)cc1`, the Potency was 13 µM (active) and the cell number change was -11.3%.

With `COc1cc2c(cc1OC)C(c1cccc(Cl)c1Cl)CC(=O)N2` (stereo not drawn), the “lipid storage change, negative = inhibition” value is -8.05% (inactive) and the cell number change was -12.7%.

For the compound `O=S(=O)(N/N=C/c1cccnc1)c1ccc(Cl)c(Cl)c1`, the “lipid storage change, negative = inhibition” value is -1.88% (inactive) and the cell number change is 4.73%.

Take `Cc1c(CC(=O)O)c(=O)oc2cc3c(cc12)CCC(C)(C)O3`: the “lipid storage change, negative = inhibition” value was 0.884% (inactive) and the cell number change was determined as 4.46%.

As for `CCOc1ccc(-c2noc(-c3cccnc3)n2)cc1OCC`, the “lipid storage change, negative = inhibition” value is 9.1% (inactive) and the cell number change is 2.29%.

For the compound `Brc1ccc(CSc2nnc(-c3ccco3)o2)cc1`, the call was inactive and the cell number change stood at -8.74%.

Turning to `Cc1ccc(N(CC(O)CN(C)C)S(=O)(=O)c2ccccc2)cc1` (stereo not drawn), the Potency is 5.17 µM (active) and the cell number change is 1.33%.
